Compound activity (PubChem)
In the library only some 2.3% were active in any assay of this set; here they are far more common.
CHO-K1 Ca ag: counter-screen for M1 agonists: effect in parental CHO-K1 cells. Fluo-8 calcium fluorescence; scaled to maximal ATP response, vehicle zero. activation, % at 3 µM. 0.48% of 360,000 active. AID 602248, 2012; in the data active = activation above about 15%;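 also: untransfected CHO-K1 host cells lacking M1 receptor as counterscreen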
CHO-K1 Ca PAM: nonselective calcium activators in parental CHO-K1 cells, primary screen, counter-screen for M1 PAM project, cell-based, Fluo-8 calcium fluorescence, full deck, 1536-well | activation, % at 3 µM | ATP EC20; 0% at ATP EC20, 100% at ATP max | 0.02% of 360,000 active;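 active = activation above the run cutoff, the mean activation of all test compounds plus 3 SD, cut at about 40% in these data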;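 also: peak over basal fluorescence ratio in a 140 s read after ATP addition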
CHRM1 agonist: human M1 muscarinic receptor agonists, primary screen, Fluo-8 calcium fluorescence, CHO-K1 cells, HTS | Muscarinic acetylcholine receptor M1 (Homo sapiens), P11229 | CHO-K1 hM1, agonist mode; 0% DMSO, 100% acetylcholine EC100 | activation, % at 3 µM | AID 588814, 2011 | 0.33% of 360,000 active;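 active = activation above the run's mean compound activation plus 3 SD, cut at about 16% in these data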;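 also: peak over basal fluorescence ratio within a 140 s kinetic read after compound addition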
Target sequence (P11229 whole entry, looked up): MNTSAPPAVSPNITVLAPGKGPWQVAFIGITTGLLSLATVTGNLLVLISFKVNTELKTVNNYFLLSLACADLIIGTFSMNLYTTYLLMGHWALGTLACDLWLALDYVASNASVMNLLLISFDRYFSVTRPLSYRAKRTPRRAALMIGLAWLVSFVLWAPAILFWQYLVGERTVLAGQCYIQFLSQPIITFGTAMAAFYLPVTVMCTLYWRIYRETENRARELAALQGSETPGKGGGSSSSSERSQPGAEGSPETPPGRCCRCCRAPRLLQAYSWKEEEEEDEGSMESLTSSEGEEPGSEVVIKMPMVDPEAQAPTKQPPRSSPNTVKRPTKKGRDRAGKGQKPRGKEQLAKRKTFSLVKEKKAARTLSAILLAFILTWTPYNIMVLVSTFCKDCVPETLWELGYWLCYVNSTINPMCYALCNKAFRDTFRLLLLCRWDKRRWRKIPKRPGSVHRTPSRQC
CHO-K1 Ca antag: counter-screen for M1 antagonists: effect in parental CHO-K1 cells; ATP-induced calcium, Fluo-8 fluorescence; inhibition, % at 3 µM; 0.6% of 360,000 active; AID 602250;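 active = inhibition above a per-plate cutoff, the plate's mean sample inhibition plus 3 SD, cut at about 24% in these data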;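 also: 0% = DMSO plus EC80 ATP and 100% = DMSO alone without ATP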
M1 PAM: human M1 muscarinic receptor positive allosteric modulators, primary screen, CHO-K1 cells, Fluo-8 calcium fluorescence, 1536-well; CHO-K1 hM1, ACh EC20; 0% = ACh EC20, 100% = maximal ACh; 0.088% of 360,000 active; activation, % at 3 µM; in the data active = activation above about 19%, passing the limit was not always enough
M1 antag: human M1 muscarinic receptor antagonists, primary screen, CHO-K1 cells, Fluo-8 calcium fluorescence, 1536-well; 1.3% of 360,000 active; inhibition, % at 3 µM; AID 588852, 2011; CHO-K1 hM1, ACh EC80 antagonist; Muscarinic acetylcholine receptor M1 (Homo sapiens), P11229;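 active = percent inhibition above its own plate's cutoff, namely the mean of that plate's compound wells plus 3 SD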;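 also: peak over basal fluorescence ratio during 140 s after agonist addition; 0% = ACh EC80 plus DMSO and 100% = DMSO alone without agonist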
Active calls of the source: *; x = no result shown.

SMILES	CHO-K1 Ca ag	CHO-K1 Ca PAM	CHRM1 agonist	CHO-K1 Ca antag	M1 PAM	M1 antag
Cc1[nH]nc2c1C(=O)CC(C)(C)C2	0.2	13.6	4.2	1.2	21.0*	-32.8
Cc1c(C(=O)NCc2cccc(C(F)(F)F)c2)sc(=O)n1Cc1cccc(F)c1	0.2	-4.6	-4.6	3.4	-9.6	7.5
CCCC1C(=O)Nc2ccccc2N1C(=O)c1ccc(C(C)(C)C)cc1 (stereo unspecified)	-0.9	10.8	-5.6	-19.5	-1.5	-1.9
O=C(Nc1ccc(N2CCCC2)cc1)c1cc(Br)ccc1Cl	-0.2	-9.8	-8.5	1.6	-28.4	52.6*
Cc1ccc(S(=O)(=O)NC(=O)C2(C)CCN2C(=O)c2ccccc2CCc2ccccc2)nc1 (stereo unspecified)	0.6	3.6	-2.5	-5.9	2.2	-11.1
CCOc1ccsc1C(=O)O	1.1	-26.9	-3.6	29.9*	0.8	-1.2
CC1(C(=O)Nc2cccc(NS(C)(=O)=O)c2)Cc2c(-c3ccc(C(N)=O)cc3)ccnc2O1 (stereo unspecified)	0.4	-2.3	-1.8	3.7	1.3	-1.5
O=C(Nc1ccc(Cl)c(Cl)c1)Nc1nccs1	10.6	-24.1	7.8	33.6*	-10.9	27.3
Cc1cc(F)ccc1NCc1ccc([N+](=O)[O-])cc1	20.6*	2.2	-15.1	-8.8	-4.0	8.5
NC(=O)c1c(N)[nH]c(C(=O)c2ccccc2)c1-c1ccccc1Br	3.9	22.4	x	-18.2	x	x
CCCCOCCCNC(=O)C[C@@H]1C[C@@]2(C(=O)OCC)CCCC=C2N(Cc2ccco2)C1=O	-0.4	-6.0	x	-4.7	x	x
COc1ccc(NC(=S)N(CCCN2CCCC2)Cc2ccco2)cc1	0.1	17.9	-7.7	-9.8	-19.9	36.1*
COC(=O)c1cc(OC)c(OC)cc1NC(=O)c1ccc(OC)cc1	20.1*	-9.9	-0.4	25.7*	8.5	-9.6
Nc1nc(NCc2ccccc2)nc(NCc2ccccc2)c1[N+](=O)[O-]	-0.2	24.2	-2.9	-4.7	11.2	-7.8
Oc1ccc(C[C@H]2CNC(=S)N2C[C@H]2CCCN2C[C@H](Cc2ccccc2)N2C[C@H](Cc3ccc(O)cc3)N(CCc3ccccc3)C2=S)cc1	0.7	9.6	-6.2	2.5	11.3	-16.0
CC1CN(C(=O)CCc2cc(C(C)(C)C)c(O)c(C(C)(C)C)c2)CC(C)O1 (stereo unspecified)	3.0	-5.8	-2.2	27.1*	-5.9	18.0
Cc1cc(NC(=O)CS(=O)c2cn(Cc3cccc(Cl)c3)c3ccccc23)no1 (stereo unspecified)	5.3	11.9	22.6*	4.3	2.5	-6.1
COCOCCn1cc(CN2CCS(=O)(=O)N(Cc3ccc(-c4ccccc4)cc3)C(C(C)C)C2=O)nn1 (stereo unspecified)	0.3	-10.9	-2.6	10.9	4.5	-5.7
OCCN1CCN(CC/C=C2/c3ccccc3Sc3ccc(Cl)cc32)CC1	1.7	11.4	-5.9	0.2	-18.7	9.8
CC(Oc1ccccc1F)C(=O)Nc1ccc2ccccc2c1 (stereo unspecified)	-0.7	-2.7	-1.3	0.2	6.6	-7.7
CCCCC(Nc1ncnc2ccccc12)C(=O)O (stereo unspecified)	0.2	11.1	-3.9	-9.0	5.0	-10.3
CCc1nc2ccc(C(=O)NC3CCN(Cc4ccccc4)CC3)cn2c1N(C)Cc1cc2ccccc2s1	3.4	15.4	-6.1	9.5	-7.7	12.2
CC1=CC(=O)Nc2ncccc2O1	0.0	-11.4	1.2	-8.5	18.7	-16.7
O=C(c1cccs1)N1CCN(C2CCN(Cc3ccccc3)CC2)CC1	1.2	16.0	-6.4	-2.4	-20.1	38.7*
CO/N=C/c1ccc(Sc2ccccc2N)c([N+](=O)[O-])c1	-0.1	6.5	-5.5	-1.6	-3.7	-9.2
SMILES	CHO-K1 Ca ag	CHO-K1 Ca PAM	CHRM1 agonist	CHO-K1 Ca antag	M1 PAM	M1 antag
O=[N+]([O-])c1ccc(N(CC2CO2)S(=O)(=O)c2ccccc2)cc1 (stereo unspecified)	0.6	-14.0	-10.1	-1.7	21.3	-8.9
Cn1cccc1C(=O)NCC(c1ccc(F)cc1)N1CCOCC1 (stereo unspecified)	0.2	-5.8	1.3	-13.7	26.5*	-25.5
CNS(=O)(=O)c1cccc(C(=O)OCc2cc(=O)oc3c(C)c(O)ccc23)c1	15.4*	12.0	0.6	-7.8	-6.8	1.7
CC1(C)CC(=O)C2=C(C1)NC(SCC(=O)Nc1ccccc1)=C(C#N)C21CCCCC1	0.2	18.5	-2.0	-9.9	2.0	-19.3
Cc1cc(/C=C2\C(=N)N3N=C(c4ccco4)SC3=NC2=O)c(C)n1Cc1ccccc1	8.0	-0.1	41.8*	-6.8	-20.6	51.9*
NS(=O)(=O)c1ccc(S(=O)(=O)N2CCCC(c3ccccc3)C2)cc1 (stereo unspecified)	5.6	2.8	1.1	-7.1	-4.2	3.3
Cc1cc(NC(=O)CS(=O)(=O)c2cn(Cc3cccc(Br)c3)c3ccccc23)no1	1.6	4.0	29.9*	-3.6	14.0	-5.3
CCN1CCN(c2ccc(NC(=O)c3cccc(F)c3)cc2Cl)CC1	4.2	-0.2	-7.8	3.2	-24.6	53.8*
COc1ccccc1OC(C)C(=O)Nc1nc(-c2ccc(S(=O)(=O)N3CCOCC3)cc2)cs1 (stereo unspecified)	3.2	24.5	2.3	-0.6	-0.9	8.7
c1ccc(OCc2ccc(CCCN3CCOCC3)cc2)cc1	1.6	-6.7	-5.1	7.8	-21.9	36.9*
COc1ccc(CC(=O)OCC(=O)Nc2cccnc2Cl)cc1OC	0.6	9.0	6.3	-7.0	0.6	34.7*
CC[n+]1c(-c2ccccc2)csc1Nc1c(C)n(C)n(-c2ccccc2)c1=O	1.7	17.5	-9.0	-5.4	-26.5	51.1*
CC(C)N1CCN(c2ccncc2S(=O)(=O)N2CCN(C)CC2)CC1	0.3	13.1	-8.4	-5.7	-25.9	46.8*
O=C(Nc1ccccc1Cl)c1ccc2c(=O)n3c(nc2c1)CCC3	1.3	15.8	-1.5	-21.4	2.2	0.6
CCn1c2ccccc2c2cc(NC(=O)N3CCCCC3)ccc21	0.1	-12.3	-6.3	19.7	-0.6	-10.0
CCN(CC)C(CNC(=O)CSc1nnnn1-c1ccc(C)c(C)c1)c1ccco1 (stereo unspecified)	0.2	13.4	-8.4	-16.1	-9.8	8.3
